These results are taken from PubChem BioAssay.

The nature of experiment [1]: signal quenchers or enhancers, Cy5 substrate/SSB – biochemical, NIH Clinical Collection, E. coli SSB, artefact control for HCV NS3 helicase inhibitor project (AID 743268). As to conditions: Cy5-oligo bound E. coli SSB, fluorescence interference.
Experiment [2] relates to Hepatitis C virus NS3 helicase. As to the kind of experiment: blockers of NS3h binding to DNA – biochemical, fluorescence polarization, NIH Clinical Collection, primary screen (AID 743270). The note with it: NS3 helicase binding to Cy5-dT15 DNA, stronger effect = higher value, concentration not given here. (Fluorescence polarisation rises when a labelled molecule tumbles more slowly, as on binding a larger partner.)

For experiment [3], the target named is Single-stranded DNA-binding protein (Escherichia coli (strain K12)) (UniProt P0AGE0). As to the kind of experiment: SSB-ssDNA binding inhibitors – biochemical, fluorescence polarization, NIH Clinical Collection, counter-screen for HCV NS3 helicase inhibitor project (AID 743271; in the data active = inhibition above about 28%). The note with it: E. coli SSB-DNA binding, stronger effect = higher value, concentration not given here.

Experiment [4] can be described thus: compounds distorting NS3 helicase fluorescence signal – biochemical, NIH Clinical Collection, artefact control for HCV NS3 helicase inhibitor project (AID 743272).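 Note: HCV NS3 helicase with a Cy5 labelled single stranded DNA probe.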 As to conditions: fluorescence interference counterscreen, HCV NS3 helicase assay; stronger effect = lower value. (In general: Counterscreens check selectivity or assay interference.)
Experiment [5] can be described thus: modulation of C. elegans fzo-1 (AID 1259413).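 Note: fzo-1 mutant C. elegans worms in liquid wells.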 The note with it: C. elegans fzo-1 modulator screen, mean read-out; stronger effect = higher value.
The target of experiment [6] is Mitogen-activated protein kinase 7 (Homo sapiens) (UniProt Q13164). In words: Gal4-ERK5 driven luciferase induction – cell-based, HTS, primary screen (AID 1508626;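 active = luciferase signal above three times the same-plate solvent-only control wells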;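 note: luciferase driven by Gal4-ERK5 fusion binding five Gal4 sites before minimal TATA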). The note with it: HeLa Gal4-ERK5 transactivation, 18 h, at 5 µM, stronger effect = higher value.
Sequence of Mitogen-activated protein kinase 7 (Homo sapiens) (Q13164 whole entry, looked up, the tested form may be a part): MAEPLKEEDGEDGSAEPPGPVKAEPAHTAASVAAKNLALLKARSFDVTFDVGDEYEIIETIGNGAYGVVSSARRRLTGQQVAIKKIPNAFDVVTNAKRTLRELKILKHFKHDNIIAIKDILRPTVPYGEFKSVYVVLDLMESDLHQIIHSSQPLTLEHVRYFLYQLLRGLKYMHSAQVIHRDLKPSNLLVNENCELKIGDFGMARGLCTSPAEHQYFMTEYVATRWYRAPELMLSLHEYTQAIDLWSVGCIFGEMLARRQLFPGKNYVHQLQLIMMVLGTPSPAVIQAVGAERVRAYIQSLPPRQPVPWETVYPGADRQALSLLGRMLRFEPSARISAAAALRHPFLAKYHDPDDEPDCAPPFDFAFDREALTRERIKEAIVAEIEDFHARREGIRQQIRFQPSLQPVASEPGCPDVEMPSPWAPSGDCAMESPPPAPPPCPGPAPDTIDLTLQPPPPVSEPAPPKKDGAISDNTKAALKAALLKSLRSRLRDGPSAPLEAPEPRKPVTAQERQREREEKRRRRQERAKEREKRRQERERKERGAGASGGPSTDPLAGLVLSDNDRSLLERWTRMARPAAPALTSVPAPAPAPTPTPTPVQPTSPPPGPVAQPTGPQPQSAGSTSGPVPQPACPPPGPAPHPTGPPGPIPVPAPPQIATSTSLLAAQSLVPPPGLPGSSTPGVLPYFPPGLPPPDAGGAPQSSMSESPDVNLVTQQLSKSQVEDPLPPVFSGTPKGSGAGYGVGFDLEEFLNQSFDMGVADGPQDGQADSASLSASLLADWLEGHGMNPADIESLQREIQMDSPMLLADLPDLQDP
Experiment [7] in a line: galactose survival enhancers in mitochondrial complex I cybrids – cell-based, galactose medium, ATP luminescence, primary screen (AID 1645843;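 active = z-score of at least 1.8 in each of two replicates, scored against plate mean and spread of sample wells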;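 note: positive z means more ATP and so rescue of galactose-driven cybrid death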). As to conditions: complex I mutant cybrid cells, 72 h, stronger effect = higher value.
For another experiment, the system named is R275C/beta1. As to the kind of experiment: BK channel mutant inhibitors and activators – cell-based, U2OS BacMam, thallium flux, beta subunits, selectivity assay, profiling panel (AID 1259406;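 active = thallium flux through the channel raised or lowered by more than 3 SD from vehicle-only wells, actives on both sides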;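 note: initial slope of Thallos dye fluorescence rise after thallium is added; log ratio against the mean of 0.3% DMSO vehicle wells on the same plate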). As to conditions: U2OS BacMam BK variants, at 30 µM.
The next experiment concerns R275C/beta2Delta. The description is as above. As to conditions: U2OS BacMam BK variants, at 30 µM.
Another experiment concerns R275C/beta4. Described as above. The note with it: U2OS BacMam BK variants, at 30 µM.
The test system of the next experiment is R275C/Slo1WT/beta2. The experiment is described as above. The note with it: U2OS BacMam BK variants, at 30 µM.
Experiment [8] is described as follows: blockers of polyQ-driven CASP3 activation – cell-based (AID 1583). As to conditions: polyglutamine-induced caspase-3 activation, cell assay; stronger effect = higher value;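 tested at 10 µM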.
Experiment [9] in a line: yeast 75Q aggregation reduction – 75Q-TubU reporter (AID 1593). As to conditions: Yeast 75Q polyglutamine aggregation reporter.
Experiment [10] in a line: restoration of touch response, mutant HTT neurons – whole organism, C. elegans mechanosensory neurons, N-terminal huntingtin (AID 1599). As to conditions: C. elegans polyQ-huntingtin mechanosensory neurons, stronger effect = higher value.
The nature of experiment [11]: blockers of cytochrome c efflux from mitochondria – biochemical, purified mitochondria (AID 1603).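 Note: mouse liver mitochondria challenged with calcium chloride; signal normalized to the plate average as 100%.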 As to conditions: stronger effect = lower value.
The nature of experiment [12]: polyglutamine aggregate formation blockers (AID 1604). As to conditions: polyglutamine-induced protein aggregation inhibition assay; stronger effect = higher value; tested at 2.5 µM.
The nature of experiment [13]: glutamate transport activators, MN-1 cells, MN-1 cell line (AID 1612).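 Note: tested at 1 µM final; 0% = mean of DMSO vehicle wells on each plate; positive means more glutamate uptake than control and negative means less.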 The note with it: MN-1 motor neuron cells, stronger effect = higher value.
Experiment [14] can be described thus: 75Q-TubH aggregate inhibition, S. cerevisiae, yeast (AID 1616). The note with it: S. cerevisiae 75Q-TubH polyglutamine aggregation suppression; stronger effect = higher value.
Experiment [15] in a line: compounds altering viability of human ES cells (AID 493140).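 Note: cells exposed to compounds for four days before counting.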 As to conditions: human embryonic stem cell survival screen; stronger effect = higher value.
The nature of experiment [16]: growth inhibition, single agents and combos, ICB984, cell-based, cisplatin or BGB combos, synergistic combos for chromothripsis tumors (AID 1671451).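 Note: cells exposed for 96 hours before readout; 0% = vehicle DMSO and 100% = killing by high DMSO.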 The note with it: ICB984 medulloblastoma cells, drug combinations, stronger effect = higher value.
[17] abbreviates: measured here: 5 uM single agent, at 5 µM.

By inhibition is commonly meant the drop in the measured response relative to a control, in per cent.

“And” between values parts separate entries of the source, which are not always exact repeats. Equal values may be shown once. For some assays here: Potency and affinity values are given separately. The source made the active and inactive calls. Unless noted, the rule behind the calls is not given here.

For `N[C@@H](Cc1cc(I)c(Oc2cc(I)c(O)c(I)c2)c(I)c1)C(=O)O`, the fluorescence ratio in experiment [1] was 0.87 (inactive); in experiment [4], 0.88 (inactive). Further, the inhibition in experiment [2] is 0.45% (inactive); in experiment [3] it was 0.29% (inactive). The mean signal in [5] is 252 (inactive). The luciferase signal in experiment [6] is 112 AU (inactive). Also, in experiment [7], the z-score was -1.38 (inactive) and -0.805 (inactive). The log fold change Tl+ flux is 0.0456 (inactive) in the experiment on R275C/beta1, 0.134 (active) in the experiment on R275C/beta2Delta, 0.234 (active) in the experiment on R275C/beta4 and 0.0236 (inactive) with R275C/Slo1WT/beta2.

For the compound `CC1COc2c(N3CCN(C)CC3)c(F)cc3c(=O)c(C(=O)O)cn1c23` (stereo unspecified), the inhibition was 10.8% in experiment [8]; -2.27% (inactive) in [2]; 2.57% (inactive) in [3]; -17.9% and -25.7% and 9.81% in [16] (BGB IC20 combo, at 0.005 µM); -33.2% and -21.8% and -24% in [16] (BGB IC40 combo, at 0.005 µM); -26.1% and 10.2% and -18.3% in [16] (BGB IC40 combo, at 0.05 µM). Also, the inhibition is -27.6% (inactive) and 4.56% (inactive) and -22.5% (inactive) in experiment [16] (at 0.5 µM); -29.6% and 10.2% and -23% in [16] (cisplatin combo, at 0.05 µM); -35.8% and -11.2% and -26.4% in experiment [16] (cisplatin combo, at 0.5 µM); -56.5% and 3.02% and -28.7% in experiment [16] (cisplatin combo, at 5 µM); -20% and 15.7% and -1.17% in [16] (setting [17]). In [9], this compound had a score of 1.04. The compound also showed a rescue above control in experiment [10] of -6.02. The cytochrome c release ratio in [11] worked out at 1.57. The compound also had an inhibition of aggregation in [12] of 67.8%. Besides, the glutamate uptake change in [13] was -4.74%. In [14], the aggregation suppression score amounted to 1.18. Also, in [15], the survival was 10.6 (inactive). Further, the fluorescence ratio is 0.99 (inactive) in experiment [1] and 0.87 (inactive) in [4]. Moreover, the mean signal in experiment [5] is 237 (inactive). Moreover, the luciferase signal in [6] was 60 AU (inactive). For the same compound, the log fold change Tl+ flux is -0.02 (inactive) with R275C/beta1, -0.03 (inactive) with R275C/beta2Delta, 0.0112 (inactive) with R275C/beta4 and 0.0308 (inactive) with R275C/Slo1WT/beta2.

Regarding `COc1c(N2CCNC(C)C2)c(F)cc2c(=O)c(C(=O)O)cn(C3CC3)c12` (stereo unspecified), the fluorescence ratio in experiment [1] was 1.05 (inactive); in experiment [4] it was 1.01 (inactive). Besides, the inhibition in experiment [2] was -8.64% (inactive); in experiment [3], -6.58% (inactive); in experiment [16] (BGB IC20 combo, at 0.005 µM) it was 6.38% and 0.318%; in [16] (BGB IC40 combo, at 0.005 µM), -11.2% and -13.7%; in [16] (BGB IC40 combo, at 0.05 µM), -11.7% and 20.2%; in experiment [16] (at 0.5 µM), -18.4% (inactive) and -24.4% (inactive). Moreover, the inhibition in [16] (cisplatin combo, at 0.05 µM) is -15.7% and 18%; in [16] (cisplatin combo, at 0.5 µM) it was -12.4% and -7.73%; in [16] (cisplatin combo, at 5 µM), -26.5% and -51.5%; in experiment [16] (setting [17]), -2.69% and -3.52%. Also, the mean signal in [5] was 254 (inactive). The luciferase signal in experiment [6] is 72 AU (inactive). In addition, the z-score in experiment [7] is 0.695 (inactive) and -0.01 (inactive). Moreover, the log fold change Tl+ flux is 0.0168 (inactive) in the experiment with R275C/beta1, 0.00178 (inactive) with R275C/beta2Delta, -0.00176 (inactive) in the experiment on R275C/beta4 and 0.05 (inactive) in the experiment with R275C/Slo1WT/beta2.

For `COCCOC(=O)C1=C(C)NC(C)=C(C(=O)OC(C)C)C1c1cccc([N+](=O)[O-])c1` (stereo unspecified), the survival in [15] was 3 (inactive). Also, the fluorescence ratio was 0.87 (inactive) in experiment [1] and 0.92 (inactive) in experiment [4]. Besides, the inhibition in [2] is 6.77% (inactive); in experiment [3] it was 15.3% (inactive). Moreover, the mean signal in [5] is 225 (inactive). In experiment [6], the luciferase signal is 48 AU (inactive). For the same compound, the log fold change Tl+ flux was -0.0169 (inactive) in the experiment with R275C/beta1, -0.0566 (inactive) in the experiment on R275C/beta2Delta, -0.0265 (inactive) in the experiment with R275C/beta4 and -0.0323 (inactive) in the experiment with R275C/Slo1WT/beta2.

For `CC(COc1ccccc1)N(CCCl)Cc1ccccc1` (stereo unspecified), the values for the inhibition in experiment [8], in experiment [2] and in [3] were 31.4%, -5% (inactive) and -0.48% (inactive), respectively. The same compound had a score in experiment [9] of 0.5. In experiment [10], this compound displayed a rescue above control of 11.3. In addition, the cytochrome c release ratio in experiment [11] turned out to be 4.04. The inhibition of aggregation in [12] came out at 33.3%. Further, the glutamate uptake change in [13] is 18.7%. Further, in [14], the aggregation suppression score is 0.789. The survival in experiment [15] is 5.08 (inactive). Moreover, the results for the fluorescence ratio in experiment [1] and in experiment [4] were 1.06 (inactive) and 0.95 (inactive), respectively. In addition, in [5], the mean signal was 239 (inactive). The luciferase signal in experiment [6] was 68 AU (inactive). Moreover, the z-score in experiment [7] is -0.605 (inactive) and -1.23 (inactive). Also, the log fold change Tl+ flux with R275C/beta1 is 0.0364 (inactive); with R275C/beta2Delta, -0.0434 (inactive); in the experiment on R275C/beta4, 0.0533 (inactive); with R275C/Slo1WT/beta2, -0.0106 (inactive).
